Source: PubChem BioAssay (National Center for Advancing Translational Sciences (NCATS))
NIH3T3 tox: kills NIH 3T3 cells; NIH 3T3 viability, CellTiter-Glo ATP luminescence, 48-72 h; Potency, µM (highest dose often 96.7 µM), most hits filed as inhibitors; 94,000 tested, 4.3% active; AID 1345082; also: nearly all actives have a fitted effect of over 55% in size
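Cytotoxicity was measured by CellTiter-Glo ATP luminescence after 48 or 72 h compound exposure at 37 °C. Mouse NIH 3T3 fibroblasts were seeded at 400 cells/well and dosed by 23 nL pin transfer.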
FLuc inh: Photinus pyralis luciferase inhibition. P08659. purified P. pyralis luciferase, luminescence, biochemical. Potency, µM (highest dose often 115 µM), most hits filed as inhibitors. 76,000 tested, 2.5% active; also: nearly all actives have a fitted effect of over 65% in size
Target sequence (P08659 whole entry, looked up): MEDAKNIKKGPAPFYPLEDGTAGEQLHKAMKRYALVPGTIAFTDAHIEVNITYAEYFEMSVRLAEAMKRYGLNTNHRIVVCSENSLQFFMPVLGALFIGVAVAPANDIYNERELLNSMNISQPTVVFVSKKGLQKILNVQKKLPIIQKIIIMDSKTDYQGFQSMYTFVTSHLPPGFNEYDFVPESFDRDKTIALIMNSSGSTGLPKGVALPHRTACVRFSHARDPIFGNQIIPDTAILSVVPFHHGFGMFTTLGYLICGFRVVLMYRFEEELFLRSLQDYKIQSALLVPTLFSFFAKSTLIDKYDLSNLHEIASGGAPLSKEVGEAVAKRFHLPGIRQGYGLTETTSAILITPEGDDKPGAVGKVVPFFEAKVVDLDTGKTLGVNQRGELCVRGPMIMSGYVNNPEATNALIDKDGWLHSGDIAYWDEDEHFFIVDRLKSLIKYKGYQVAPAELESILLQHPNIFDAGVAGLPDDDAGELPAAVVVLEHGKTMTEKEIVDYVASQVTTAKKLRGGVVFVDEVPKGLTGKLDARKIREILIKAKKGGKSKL
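Inhibitors were tested against purified firefly luciferase in a biochemical, low-substrate format (both substrates at 10uM) and luminescence measured with a CCD imager.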
HEK293 tox: HEK 293 cell cytotoxicity; 94,000 tested, 6.6% active; AID 1345083; Potency, µM (top dose mostly 115 µM), usual class: inhibitors; HEK 293 viability, ATP luminescence (CellTiter-Glo), 48-72 h; also: nearly all actives have a fitted effect of over 60% in size
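Cells seeded first (HEK 293, 250 cells/well), then compound added by pintool. Incubation ran 48 or 72 hr at 37 degree Celsius. CellTiter-Glo was added and luminescence imaged after 10 min at room temperature.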
NPR1 antag: antagonists of human natriuretic peptide receptor Npr1. HEK293 hNpr1 GloSensor cGMP, ANP-stimulated luminescence. 76,000 tested, 1.6% active. P16066. Potency, µM (series often up to 46.3 µM), usual class: inhibitors; calls by dose curve; also: nearly all actives have a fitted effect of over 60% in size
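Compound pre-incubated 30 min at room temperature on GloSensor-loaded HEK293 cells stably carrying hNpr1 and the pGS-40F cGMP biosensor. Stimulation uses hNppA at 0.1 nM final; luminescence is taken at baseline and 20 min post-agonist.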
Numbers stand for hits; - = inactive; ? = inconclusive; . = no result given; ! = not confirmed by another sample. A selection: hits, their analogues and other compounds. The true share with any hit is near 11%. Unless noted, calls follow the shape of the dose curve; as a rule, active = well fitted curve in the direction sought with a large enough effect; inconclusive = small, poorly fitted or top-dose-only effect, or another doubt; inactive = no such curve, though single readings can be large; an effect the other way counts as inactive or inconclusive.

SMILES	NIH3T3 tox	FLuc inh	HEK293 tox	NPR1 antag
COc1ccccc1C(=O)N1CCC2(CC(C(C)C)=NO2)C1 (stereo not given)	-	.	-	.
CN1C(=O)CCC2(CNC(=O)c3ccncc3)CCCC=C12 (stereo not given)	-	-	-	-
CNC(=O)N1CCCC1c1nc(C2CN(C(=O)c3cnccn3)C2)no1 (stereo not given)	-	-	-	-
CNC(=O)CCn1ncc2cc(OCc3ccccc3-c3cc(F)ccc3OC(C)C)ccc21	?	-	?	-
COc1ccc(Nc2cc(-c3ccccc3OC)nc3c(C)noc23)cc1OC	20µM	-	?	-
CC(C)(CN1CCC(Cc2cccc(C(=O)O)c2)C1)N1CCOCC1 (stereo not given)	-	-	-	-
Cn1cnc(C(=O)N2[C@@H]3CC[C@H]2CC(NC(=O)c2ccncc2)C3)c1 (stereo not given in full)	-	-	-	-
CCCc1nnc(C[C@@H]2C[C@@H](C(C)C)[C@H](CNCc3cccnc3)C=C2C)o1	-	-	?	-
c1cc(-c2cc(-c3cn[nH]c3)cn3cncc23)ccn1	28µM	-	35µM	-
COC(=O)c1ccc2c(c1)nc1n2[C@@H](CNC(=O)NC2CCCCC2)COC1	-	-	-	-
Cn1cc(CC(=O)N2CCCc3ncc(C(=O)N4CCCC[C@@H]4Cc4ccccc4)cc32)c2ccccc21	?	-	40µM	-
O=C(NCCc1ccncc1)c1coc(COc2ccc(F)cc2Cl)n1	?	-	32µM	-
O=C(Nc1cccc(Cl)c1)C1=NO[C@@H]2CN(c3ccccn3)C[C@H]12	?	-	100µM	-
Cc1noc(C)c1-c1cc2c(cc(C)n2CCN(C)C)c(-c2cccnc2)n1	?	-	71µM	-
C[C@@H]1C(=O)O[C@H]2[C@H]1CC[C@@]1(C)Cc3sc(NC(=O)NC4CCCCC4)nc3[C@@H](C)[C@H]21	-	?	?	-
Cn1cnc(S(=O)(=O)N2CCC(Cc3nncn3-c3ccccc3)CC2)c1	-	-	-	-
O=C(c1ccco1)N1CCCn2cc(-c3ccc4c(c3)OCO4)nc21	-	-	?	-
Cc1ccc(-c2noc([C@@H]3Cc4nc[nH]c4CN3C(=O)CCCC(=O)O)n2)cc1	-	?	-	-
COC(=O)N1CCC(c2nn(-c3ccccn3)c(=O)[nH]2)CC1	-	.	-	.
COc1ccc(-c2cc(N3CCN(C(=O)Cc4ccc(F)cc4)CC3)n[nH]2)cc1	-	-	-	-
CC1(C)[C@H](Cc2cc(COc3ccccc3)on2)C[C@@H]1NC(=O)C1CCC1	?	-	35.5µM	?
Cc1ccc(CC(=O)N2CCN(c3cc(-c4cccs4)[nH]n3)CC2)cc1	?	-	?	-
CCNC(=O)Cc1c[nH]c2ncc(-c3cccnc3OC)cc12	89µM	-	-	-
O=C1[C@@H]2C[C@@H](CN2Cc2ccc(Cl)cc2)Oc2ccccc2N1CC1CC1	89.1µM	-	89.1µM	-
O=c1cc(N2CCOCC2)oc2c(-c3cccnc3)nccc12	79.4µM	-	-	-
SMILES	NIH3T3 tox	FLuc inh	HEK293 tox	NPR1 antag
COc1ccc(CN(C)C(=O)C2(c3ccc(OC)cc3)CCOCC2)cc1	-	.	?	.
Cc1cc(Cl)ccc1-c1ccccc1C=O	112µM	.	?	.
COCC(=O)N1CCC(Oc2ccc(C(=O)N(C)C)cn2)CC1	-	-	-	-
CN(C1CCOCC1)C1CCN(S(=O)(=O)c2ccccc2)CC1	-	-	-	-
O=C1CO[C@H]2CCN(Cc3ccccc3Cl)CC[C@@H]2N1CCc1cccnc1	100µM	-	?	-
Cc1nn(-c2ccccc2)c2c1C(C(C)C)N(C1CCN(C(=O)c3ccc(F)cc3)CC1)C2=O (stereo not given)	?	.	35µM	.
CN1CCC(Oc2nccnc2N2CCc3ccccc3C2)C1 (stereo not given)	?	-	?	-
CCOC(=O)[C@@H]1CN(C(=O)OCC(C)C)[C@H]2c3ccc(OC)cc3O[C@@H]12	39.8µM	.	-	.
O=C(NC1CCN(c2cc(-c3ccccc3)[nH]n2)CC1)c1ccsc1	-	?	79µM	-
COc1cccc(N2C(=O)NC(=NC3CCCCC3)C23CCN(C(=O)c2ccc(C)cc2)CC3)c1	?	.	-	.
CCCN(C)c1nccnc1OC1CCN(C(=O)C2CCOCC2)C1 (stereo not given)	-	39.8µM	-	-
Cc1ccccc1NC(=O)N1CCC(N2CCCC(C(=O)N3CCCC3)C2)CC1 (stereo not given)	-	-	-	-
Cc1nn(-c2ccc(C(C)(C)C)cc2)c(C)c1[C@@H]1C=C[C@@H](NCc2ccco2)C1	?	50µM	11µM	-
COc1ccccc1-c1[nH]nc2ncc(C(=O)N3CCC(c4ccccc4)CC3)nc12	?	-	?	?
Cc1noc2c(NCCN(C)C)cc(-c3ccc(Cl)cc3)nc12	25µM	-	45µM	-
COc1cc(Nc2nc(-c3ccccc3F)no2)cc(OC)c1OC	?	?	32µM	-
Cc1cccc(CC(=O)N2CCCN(c3cc(-c4ccc(Cl)cc4)[nH]n3)CC2)c1	40µM	-	?	?
CNC(=O)CCn1ncc2cc(OCc3ccccc3-c3ccc(F)cc3C)ccc21	50µM	-	?	-
CC(C)N[C@H]1C[C@@H](Cc2cc(COc3ccccc3)on2)C1(C)C	50.1µM	-	63.1µM	-
CC(=O)N1CCN(C(=O)c2cccc(-c3ccco3)c2)CC(O)C1 (stereo not given)	-	-	-	-
Cc1cc(-c2cnc3[nH]cc(CC(=O)NCc4cccnc4)c3c2)ccn1	?	-	?	-
O=C(c1ccsc1)N1CCCC(c2noc(COc3ccccc3F)n2)C1 (stereo not given)	?	-	-	-
COc1ccccc1-c1cccc(CN2CCC(NC(=O)c3ccccc3C)CC2)c1	?	.	45µM	.
Cc1noc([C@@H]2C[C@H](NS(=O)(=O)c3cccc4cccnc34)CN2C)n1	-	-	-	-
O=C(NCCc1ccccc1)c1nc2sccn2c1-c1ccc(C(F)(F)F)cc1	14.1µM	.	?	.
COc1ccc(OC)c(CNC(=O)c2ccc3c(c2)C(O)CCCCCN3C)c1 (stereo not given)	?	-	?	-
CC1(C)[C@H](Cc2cc(COc3ccccc3)on2)C[C@@H]1NC(=O)C1CCCC1	?	-	?	?
CC(C)C[C@@H]1N[C@H](C(=O)NCc2ccco2)Cc2c[nH]c3cccc1c23	100µM	-	35µM	-
O=C1c2cccnc2OC(COc2ccccc2)CN1c1ccccc1 (stereo not given)	-	.	?	.
CN1C(=O)N(CCc2ccccc2)C(=O)C12CCN(Cc1cccn1-c1ccccn1)CC2	-	-	-	-
